A word on the AC50: it is the midpoint of the concentration-response curve, whichever way the signal moves.

Values joined by “and” are separate entries in the source; they are usually repeats but may differ in a detail not shown here. Equal values may be shown once. Some compounds were tested as several samples or in several runs, with calls that do not always agree. Active and inactive are the calls of the source. How the source made its calls: active means hit-call score of the fitted dose curve at least 0.9, where 1 is the maximum; inactive means score below 0.9.

The target of test [1] is CCAAT/enhancer-binding protein beta (Homo sapiens) (UniProt P17676). As to the kind of experiment: ATG_C_EBP_CIS: Attagene CIS-FACTORIAL HepG2 Assay for human CCAAT/Enhancer Binding Protein (C/EBP) beta (AID 2282927). The conditions noted are these: HepG2 Attagene cis-factorial transcription factor reporter; actives raise or lower the signal. In short, it runs like this: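 RT-PCR/capillary electrophoresis fluorescence of reporter mRNA, 24 h post-dose, in HepG2 cells carrying transfected cis-promoter reporter units. Bidirectional curve fitting against DMSO baseline captures gain or loss of signal.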
Chain of CCAAT/enhancer-binding protein beta (Homo sapiens) (P17676 whole entry, looked up): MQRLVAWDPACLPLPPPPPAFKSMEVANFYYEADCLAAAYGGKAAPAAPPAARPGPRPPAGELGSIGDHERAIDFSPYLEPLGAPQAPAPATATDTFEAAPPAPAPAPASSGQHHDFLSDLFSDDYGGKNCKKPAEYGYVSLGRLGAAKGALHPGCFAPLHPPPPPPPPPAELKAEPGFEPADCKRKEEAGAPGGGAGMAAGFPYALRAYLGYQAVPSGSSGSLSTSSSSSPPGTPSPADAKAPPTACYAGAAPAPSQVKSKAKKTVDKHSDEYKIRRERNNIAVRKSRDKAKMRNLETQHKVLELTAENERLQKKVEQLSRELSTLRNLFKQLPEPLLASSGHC

Test [2] can be described thus: ATG_CMV_CIS: Attagene CIS-FACTORIAL HepG2 Assay for human CMV (Internal Marker) (AID 2282928).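 Further: endpoint acts as a background internal control marker rather than a target.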 The conditions noted are these: HepG2 CMV promoter reporter, transcription factor profiling; actives raise or lower the signal. In a few lines: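 CMV internal-marker background readout in transiently transfected HepG2 cells bearing cis-regulated reporter units. Reporter mRNA is measured 24 h after dosing by RT-PCR and capillary electrophoresis, with bidirectional fitting against DMSO.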

Test [3] can be described thus: ATG_DR4_LXR_CIS: Attagene CIS-FACTORIAL HepG2 Assay for human Liver X Receptor (LXR), DR4 submotif (AID 2282929). The conditions noted are these: HepG2 Attagene DR4 cis-reporter, mRNA transcription; AC50: actives raise or lower the signal unless noted; outcome: actives raise or lower the signal unless noted. In short, it runs like this: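 After transient transfection with multiplexed cis-promoter reporter units, HepG2 cells received test chemicals for 24 h. Reporter mRNA induction, detected by fluorescence after RT-PCR and capillary electrophoresis, was scored relative to DMSO.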

Test [4] deals with Aryl hydrocarbon receptor (Homo sapiens) (UniProt P35869). As to the kind of experiment: ATG_Ahr_CIS: Attagene CIS-FACTORIAL HepG2 Assay for human Aryl Hydrocarbon Receptor (Ahr) (AID 2282930). The conditions noted are these: HepG2 AhR cis-factorial reporter transcription; actives raise or lower the signal. In short, it runs like this: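 HepG2 cells transiently transfected with cis-element-driven multiplexed reporter transcription units; endogenous transcription factor activity measured as reporter mRNA 24 h after dosing. RT-PCR, 6-FAM labelling, HpaI digestion, capillary electrophoresis; bidirectional fitting versus DMSO baseline.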
Chain of Aryl hydrocarbon receptor (Homo sapiens) (P35869 whole entry, looked up): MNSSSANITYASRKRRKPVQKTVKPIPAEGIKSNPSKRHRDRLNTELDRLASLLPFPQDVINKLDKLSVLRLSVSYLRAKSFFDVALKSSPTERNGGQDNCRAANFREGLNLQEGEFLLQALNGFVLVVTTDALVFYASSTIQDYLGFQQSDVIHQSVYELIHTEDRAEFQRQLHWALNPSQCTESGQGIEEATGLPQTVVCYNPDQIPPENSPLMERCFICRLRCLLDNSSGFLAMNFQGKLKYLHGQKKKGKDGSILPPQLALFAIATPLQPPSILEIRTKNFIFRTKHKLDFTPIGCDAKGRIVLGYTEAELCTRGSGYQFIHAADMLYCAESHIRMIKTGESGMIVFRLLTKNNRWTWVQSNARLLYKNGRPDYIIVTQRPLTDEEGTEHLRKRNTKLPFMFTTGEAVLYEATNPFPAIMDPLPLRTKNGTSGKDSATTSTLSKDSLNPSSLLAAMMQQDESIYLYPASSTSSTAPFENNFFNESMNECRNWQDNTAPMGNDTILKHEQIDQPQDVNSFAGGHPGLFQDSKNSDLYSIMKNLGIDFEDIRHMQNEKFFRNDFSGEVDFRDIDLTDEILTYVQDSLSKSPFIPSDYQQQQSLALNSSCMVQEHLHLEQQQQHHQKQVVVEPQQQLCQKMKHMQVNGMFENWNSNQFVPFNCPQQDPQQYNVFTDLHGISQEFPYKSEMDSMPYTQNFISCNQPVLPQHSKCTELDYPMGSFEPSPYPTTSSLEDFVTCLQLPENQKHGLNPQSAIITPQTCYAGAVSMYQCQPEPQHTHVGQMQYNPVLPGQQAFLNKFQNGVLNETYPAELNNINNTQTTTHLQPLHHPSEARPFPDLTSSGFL

A short description of test [5]: ATG_AP_1_CIS: Attagene CIS-FACTORIAL HepG2 Assay for human Activator Protein 1 (AP-1) (AID 2282931). The conditions noted are these: HepG2 Attagene cis-factorial AP-1 reporter mRNA; actives raise or lower the signal. In short, it runs like this:
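After 24 h incubation with test chemical, RNA from transfected HepG2 cells was reverse-transcribed, amplified, fluorescently labelled and digested before capillary electrophoresis. Reporters were driven by cis-regulatory promoters; activity fitted bidirectionally versus DMSO.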

Test [6] can be described thus: ATG_AP_2_CIS: Attagene CIS-FACTORIAL HepG2 Assay for human Activator Protein 2 (AP-2) (AID 2282932). The conditions noted are these: HepG2 AP-2 cis-reporter, Attagene transcription factor profiling; AC50: actives raise or lower the signal unless noted; outcome: actives raise or lower the signal unless noted. In short, it runs like this:
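Bidirectional curve fitting against DMSO was applied to reporter mRNA signals from HepG2 cells 24 h after dosing. Cis-promoter reporter units, transiently transfected, were read by RT-PCR plus capillary electrophoresis.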

A short description of test [7]: ATG_BRE_CIS: Attagene CIS-FACTORIAL HepG2 Assay for human Bone Morphogenetic Protein (BMP) Response Element (BRE) (AID 2282933). The conditions noted are these: HepG2 BMP response element reporter, Attagene transcription factor profiling; actives raise or lower the signal. In short, it runs like this: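 Read-out: reporter mRNA induction quantified by RT-PCR and capillary electrophoresis after 24 h chemical exposure of transfected HepG2 cells. Endogenous factor activity on the BMP response element; gain or loss fitted against DMSO baseline.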

Test [8] deals with Retinoic acid receptor alpha (Homo sapiens) (UniProt P10276). As to the kind of experiment: ATG_DR5_RAR_CIS: Attagene CIS-FACTORIAL HepG2 Assay for human Retinoic Acid Receptor Alpha (RARE), DR5 submotif (AID 2282934). The conditions noted are these: HepG2 Attagene cis-factorial RARE DR5 reporter, mRNA; actives raise or lower the signal. In a few lines: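 HepG2 cells transiently transfected with multiplexed reporter units under cis (DR5 RARE) promoters, so endogenous transcription factor activity is measured. After 24 h compound exposure, reporter mRNA is quantified by RT-PCR with fluorescent labelling and capillary electrophoresis; bidirectional fitting versus DMSO.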
Chain of Retinoic acid receptor alpha (Homo sapiens) (P10276 whole entry, looked up): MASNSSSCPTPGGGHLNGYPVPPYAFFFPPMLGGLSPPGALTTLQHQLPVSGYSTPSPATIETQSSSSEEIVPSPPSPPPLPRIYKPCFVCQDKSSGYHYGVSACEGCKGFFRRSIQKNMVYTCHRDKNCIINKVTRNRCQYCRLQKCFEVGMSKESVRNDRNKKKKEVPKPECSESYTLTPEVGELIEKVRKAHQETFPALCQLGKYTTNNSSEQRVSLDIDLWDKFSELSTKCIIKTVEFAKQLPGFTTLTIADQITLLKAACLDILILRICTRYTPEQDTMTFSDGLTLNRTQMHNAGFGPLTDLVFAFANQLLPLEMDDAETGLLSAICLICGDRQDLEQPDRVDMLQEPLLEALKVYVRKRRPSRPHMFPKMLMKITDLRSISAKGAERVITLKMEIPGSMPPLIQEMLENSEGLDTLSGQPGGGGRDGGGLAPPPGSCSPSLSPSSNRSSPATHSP

Test [9] concerns the target Transcription factor E2F1 (Homo sapiens) (UniProt Q01094). As to the kind of experiment: ATG_E2F_CIS: Attagene CIS-FACTORIAL HepG2 Assay for human E2F Transcription Factor 1 (AID 2282935). The conditions noted are these: HepG2 Attagene cis-reporter, E2F reporter RNA transcripts; actives raise or lower the signal. In a few lines:
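Multiplexed cis-reporter assay: HepG2, transient transfection, 24 h dosing, mRNA quantitation by labeled RT-PCR and CE.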

Test [10] in a line: ATG_E_Box_CIS: Attagene CIS-FACTORIAL HepG2 Assay for human Enhancer Box (E-box) (AID 2282936). The conditions noted are these: HepG2 E-box cis-reporter transcription, actives raise or lower the signal. In a few lines:
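Multiplexed CIS reporter system in transiently transfected HepG2 cells measures native transcription factor activity. Reporter RNA after 24 h exposure is profiled by RT-PCR-capillary electrophoresis.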

Chain of Transcription factor E2F1 (Homo sapiens) (Q01094 whole entry, looked up): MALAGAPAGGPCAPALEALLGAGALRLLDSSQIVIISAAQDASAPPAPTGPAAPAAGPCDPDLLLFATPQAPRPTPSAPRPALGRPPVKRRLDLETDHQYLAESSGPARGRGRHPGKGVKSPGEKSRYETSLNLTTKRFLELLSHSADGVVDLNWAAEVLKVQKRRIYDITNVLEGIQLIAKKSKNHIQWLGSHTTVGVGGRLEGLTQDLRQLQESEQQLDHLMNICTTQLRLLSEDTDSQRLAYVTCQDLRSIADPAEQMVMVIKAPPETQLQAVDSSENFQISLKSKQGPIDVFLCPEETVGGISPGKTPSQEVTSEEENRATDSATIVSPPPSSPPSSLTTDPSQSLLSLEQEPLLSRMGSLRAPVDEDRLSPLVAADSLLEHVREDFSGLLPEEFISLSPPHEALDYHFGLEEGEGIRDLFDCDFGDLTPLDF

With `O=C1c2ccccc2C(=O)c2c(O)c(O)cc(O)c21`, the result in test [1], in [3], in [6], in test [7], in test [8] and in test [9] was inactive. For the same compound, the AC50 in test [2] is 27.3 µM (active); in [4] it was 0.303 µM (active); in test [5], 19.8 µM (active); in test [10] it was 8.54 µM (active).
Turning to `C=C(c1ccc(C(=O)O)cc1)c1cc2c(cc1C)C(C)(C)CCC2(C)C`, the AC50 in test [1] was 0.0309 µM (active); in test [2], 4.89 µM (active); in test [3], 2.99 µM (active); in test [5], 11.4 µM (active); in test [6], 18.3 µM (active) and 34.7 µM (active); in test [9], 31 µM (active). Further, the AC50 in [10] is 19 µM (active). Moreover, the outcome in test [1], in test [2], in test [3], in [4], in test [5] and in [9] was inactive. Besides, the outcome in test [10] was inactive.
As to `c1cnc2c(c1)ccc1cccnc12`, the result in test [1], in test [2], in test [3], in [4], in test [5] and in test [6] was inactive. For the same compound, the call in test [8] and in test [9] was inactive. In addition, the AC50 in [2] is 2.89 µM (active); in test [6], 5.84 µM (active); in [10], 5.67 µM (active) and 3.9 µM (active).
Consider `Cc1ccc(C)c(S(=O)(=O)O)c1`, for which the result in test [1], in test [2], in test [3], in test [4], in test [5] and in test [6] was inactive. Moreover, the compound was called inactive in test [7], in test [8], in test [9] and in test [10].
As for `CC(C)(c1ccc(Oc2ccc(N)cc2)cc1)c1ccc(Oc2ccc(N)cc2)cc1`, the result in [1], in [2], in test [3], in [4], in test [5] and in test [6] was inactive. Also, in [7], the outcome was inactive.
Regarding `O=C(O)c1cccc(C(=O)O)n1`, the outcome in test [1], in test [2], in [3], in test [4], in [5] and in test [6] was inactive. Besides, the outcome in [7], in test [8] and in test [9] was inactive.
Take `CC(C)C=O`: the outcome in test [1], in test [2], in [3], in test [4], in test [5] and in test [6] was inactive. For the same compound, the compound was called inactive in test [7], in test [8], in [9] and in test [10]. Moreover, the concentration at half-maximal activity (AC50) in [2] is 87.6 µM (active); in test [3] it was 26.8 µM (active); in [5], 61.2 µM (active).
In the case of `Cc1ccccc1C(OCCN(C)C)c1ccccc1` (configuration not stated), the result in [1], in test [2], in test [3], in test [4], in test [5] and in [6] was inactive. The compound was classed as inactive in [7], in [8], in test [9] and in [10]. The AC50 in [3] was 135 µM (active).
On to `FC1(F)C=CC(F)(F)C1(F)F`, for which the result in test [1], in test [2], in [3], in [4], in [5] and in [6] was inactive. In addition, the call in [7], in test [8] and in test [9] was inactive.
Consider `O=C1OC2(c3ccccc31)c1cc(I)c(O)c(I)c1Oc1c2cc(I)c(O)c1I`, for which the result in [1], in test [2], in test [3], in test [5], in test [6] and in [8] was inactive. For the same compound, the compound was classed as inactive in test [9] and in test [10]. Further, the AC50 is 40.5 µM (active) in test [2] and 34.6 µM (active) in test [10].
Regarding `O=C(OC(=O)C(F)(F)C(F)(F)F)C(F)(F)C(F)(F)F`, the outcome in test [1], in [2], in test [3], in test [4], in test [5] and in test [6] was inactive. Also, the outcome in [7], in [8], in test [9] and in test [10] was inactive.
As to `Cc1cc(C(=C2C=CC(=Nc3ccc(S(=O)(=O)O)cc3)C=C2)c2ccc(Nc3ccc(S(=O)(=O)O)cc3)cc2)cc(S(=O)(=O)O)c1N`, the outcome in test [1], in [2], in [3], in test [4], in test [5] and in test [6] was inactive. The call in test [7] and in test [8] was inactive.
On to `Clc1ccc2c(Cl)ccnc2c1`, for which the result in test [1], in [3], in [5], in test [6], in [8] and in [9] was inactive. For the same compound, the AC50 in [2] was 57.3 µM (active); in test [4], 19.8 µM (active); in test [7] it was 65.6 µM (active).
As for `CC(C)(C)c1ccc(O)c(O)c1`, the outcome in test [1], in test [2], in test [3], in test [4], in [6] and in [8] was inactive. Besides, the outcome in test [9] was inactive. The AC50 in test [2] is 64.9 µM (active) [middle of 4 runs]; in [3], 40.8 µM (active); in test [4], 20 µM (active).
Turning to `CCCCCCc1ccc(N)cc1`, the result in [1], in test [2], in test [3], in test [5], in [6] and in test [7] was inactive. Also, the call in test [8] and in [10] was inactive. For the same compound, the AC50 in test [4] was 45.5 µM (active).
As for `COC(=O)C(F)(F)C(F)(F)C(F)(F)C(F)(F)C(F)(F)F`, the result in [1], in test [2], in test [3], in test [4], in test [5] and in [6] was inactive. The compound was classed as inactive in test [7], in [8] and in [10].
For `FC(F)=C(F)C(F)(F)C(F)(F)C(F)(F)C(F)F`, the outcome in test [1], in test [2], in test [3], in test [4], in test [5] and in test [6] was inactive. Besides, the compound was classed as inactive in [7], in test [8] and in [10].
As for `CC(C)(O)C(=O)c1ccccc1`, the result in test [1], in [2], in test [3], in test [4], in test [5] and in [6] was inactive. In addition, the outcome in test [7], in test [8], in [9] and in test [10] was inactive.
Take `COc1cccc(O)c1`: the outcome in test [1], in test [2], in test [3], in test [4], in test [5] and in test [6] was inactive. Besides, the outcome in [7], in [8], in test [9] and in [10] was inactive.
Regarding `c1ccc2c(c1)CCC2`, the outcome in test [1], in [2], in test [3], in test [4], in test [5] and in test [6] was inactive. The outcome in test [7], in [8], in test [9] and in [10] was inactive.
`COc1ccccc1NC(=O)c1cc2ccccc2cc1O`: the result in test [1], in test [5], in [6], in test [8] and in test [9] was inactive. The AC50 in test [2] is 100 µM (active); in test [3] it was 41.9 µM (active); in [4] it was 0.0553 µM (active); in test [7], 26.1 µM (active); in test [10], 26.7 µM (active).
Take `FC(F)(F)C1(F)C(F)(F)C(F)(F)C(F)(F)C(F)(C(F)(F)F)C1(F)F` (configuration not stated): the outcome in test [1], in test [2], in test [3], in test [4], in test [5] and in [6] was inactive. For the same compound, the call in test [7], in [8], in [9] and in [10] was inactive.
As to `CCCCCCCCCCCCCC[n+]1ccccc1`, the outcome in test [1], in test [2], in [3], in test [4], in test [8] and in test [10] was inactive. Moreover, the AC50 in test [5] was 0.252 µM (active); in [6], 19.8 µM (active); in test [7], 1.22 µM (active).

The record behind these values is PubChem BioAssay (EPA / NIEHS).
